Laboratory results reported in PubChem BioAssay AID504843 (Broad Institute, 2011).
Screen size: about 1,200 compounds; about 360 (30%) were called active. No rule for the calls is given here. These entries were drawn from the full list. Entries with a potency or affinity are not part of this list.

Test: bacterial growth inhibition, dose response, counter-screen, BacTiter-Glo luminescence, cherry-picked samples (AID 504843);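 also: growth measured after 8 h incubation at 30 °C; 0% = median of sample compound wells and -100% = antibiotic control wells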
Settings: BacTiter-Glo ATP luminescence; series mostly up to 15 µM; activity change, negative = inhibition: at the top concentration
For `CCc1nc2nc(C)c(NS(=O)(=O)c3ccc(Cl)s3)c(=O)n2[nH]1`, the “activity change, negative = inhibition” value was -0.224% (inactive). With `Cc1ccc(=O)n(-c2ccccc2)c1` the “activity change, negative = inhibition” value was 13.6% (inactive). For `COc1ccc(Cl)cc1S(=O)(=O)Nc1noc2ccccc12`, the “activity change, negative = inhibition” value was 19.9% (inactive). For `COc1ccc(Cc2nnc(NS(=O)(=O)c3ccc(Cl)cc3)s2)cc1OC`, the “activity change, negative = inhibition” value was -1.52% (inactive). In the case of `CC(C)(CO)[C@@H](O)C(=O)NCCC(=O)O`, the “activity change, negative = inhibition” value is reported as 1.6% (inactive). In the case of `COc1cc(C(=O)NCCOC(=O)c2cccc(N(C)C)c2)cc(OC)c1OC`, the “activity change, negative = inhibition” value is reported as -6.73% (inactive). In the case of `N#Cc1c(N)nc2c(c1-c1ccncc1)CCCCC2`, the “activity change, negative = inhibition” value is reported as -1.17% (inactive). For `Cc1ccccc1-n1c(SCC(=O)N2CCOCC2)nc(O)c(Cc2ccccc2)c1=O`, the “activity change, negative = inhibition” value was -10.1% (inactive). For `CN(Cc1ccccc1)C(=O)N1CCOCC1`, the “activity change, negative = inhibition” value was 1.22% (inactive). For `Cc1cc(C)n2nc(SC(C)C(=O)N3CC(C)OC(C)C3)nc2n1` (stereo not given), the “activity change, negative = inhibition” value was 1.03% (inactive). With `CN1CCN(c2ccc(S(=O)(=O)N3CCCCC3)cc2NC(=O)c2cccc([N+](=O)[O-])c2)CC1` the “activity change, negative = inhibition” value was 4.22% (inactive). With `COc1ccc(OC)c(NC(=O)c2cccnc2)c1` the “activity change, negative = inhibition” value was -6.8% (inactive). In the case of `O=C(O)c1ccc(N/N=C/c2ccc(-c3ccccc3)cc2)cc1`, the “activity change, negative = inhibition” value is reported as -0.556% (inactive). With `O=C(O)c1ccc(NS(=O)(=O)c2cc(C(=O)O)ccc2Br)cc1` the “activity change, negative = inhibition” value was 1.32% (inactive). With `Cc1ccnc(NS(=O)(=O)c2ccc(NS(=O)(=O)c3ccccc3)cc2)n1` the “activity change, negative = inhibition” value was -9.57% (inactive). With `Brc1ccc(NC2=Nc3ccccc3CC2)cc1` the “activity change, negative = inhibition” value was -1.59% (inactive). In the case of `C[C@@H]1O[C@@H](Oc2c(-c3ccc(O)c(O)c3)oc3cc(O)cc(O)c3c2=O)[C@H](O)[C@H](O)[C@H]1O`, the “activity change, negative = inhibition” value is reported as 13.4% (inactive). In the case of `C[C@H](NC(=O)c1nc[nH]c1C(=O)NCc1ccc(CNC(=O)OC(C)(C)C)cc1)c1ccccc1`, the “activity change, negative = inhibition” value is reported as -13% (inactive). In the case of `CC(C)(C)OC(=O)[C@H](Cc1ccccc1)NC(=O)c1nc[nH]c1C(=O)NC1CCN(C(=O)OC(C)(C)C)CC1`, the “activity change, negative = inhibition” value is reported as 16% (inactive). For `Cn1cc(CN2CCC(CO)(CCCc3ccccc3)CC2)c(-c2ccccc2)n1`, the “activity change, negative = inhibition” value was 9.02% (inactive). For `O=C(CCc1ccccc1)N1CCN(Cc2ccc(F)cc2Cl)CC1`, the “activity change, negative = inhibition” value was 14.4% (inactive). In the case of `CCCn1c(N)c(C(=O)CSc2nc(C)cs2)c(=O)n(C)c1=O`, the “activity change, negative = inhibition” value is reported as 23.1% (inactive). In the case of `O=C(Nc1ccccc1OC(F)F)c1oc2ccccc2c1COc1ccccc1`, the “activity change, negative = inhibition” value is reported as -3.7% (inactive). With `O=C(O)CC(NCc1ccco1)C(=O)OCCc1ccccc1` (stereo not given) the “activity change, negative = inhibition” value was 3.97% (inactive). In the case of `CC(/C=N/NC(=O)c1nnn(-c2nonc2N)c1C(C)C)=C\c1ccccc1`, the “activity change, negative = inhibition” value is reported as 0.692% (inactive). In the case of `CCn1c(SCC(=O)Nc2ccc(OC)cc2)nc2c1c(=O)n(C)c(=O)n2C`, the “activity change, negative = inhibition” value is reported as 0.126% (inactive). In the case of `CN1CCN(CCC(=O)Nc2ccc(OCc3ccccc3)cc2)CC1`, the “activity change, negative = inhibition” value is reported as 15.1% (inactive). For `CCOc1ccc(NC(C(=O)Nc2cccc(C(C)=O)c2)c2ccccc2)cc1` (stereo not given), the “activity change, negative = inhibition” value was -17.9% (inactive). With `CN(c1ccccc1C(=O)Nc1ccc(S(=O)(=O)N2CCOCC2)cc1)S(C)(=O)=O` the “activity change, negative = inhibition” value was 2.22% (inactive). In the case of `CC(C)(C)NC(=O)NC(=O)CSc1ccc(S(=O)(=O)N2CCOCC2)cn1`, the “activity change, negative = inhibition” value is reported as 11.8% (inactive). For `Cc1nc(SCc2nc3ccccc3[nH]2)c2oc3ccccc3c2n1`, the “activity change, negative = inhibition” value was -22.7% (inactive). In the case of `COc1ccc([N+](=O)[O-])cc1/C=N/NC(=O)Cc1ccccc1`, the “activity change, negative = inhibition” value is reported as 7.51% (inactive). For `O=c1/c(=C/c2ccc(O)c([N+](=O)[O-])c2)sc2nc3ccccc3n12`, the “activity change, negative = inhibition” value was -4.54% (inactive). In the case of `CC(SCC(=O)Nc1ccc(F)cc1)c1nc2ccccc2c(=O)[nH]1` (stereo not given), the “activity change, negative = inhibition” value is reported as 6.97% (inactive). With `Cc1nc2c(=O)n(-c3cccc(C(F)(F)F)c3)nc(C)c2s1` the “activity change, negative = inhibition” value was -8.93% (inactive). With `CCN1CCCC1CNCc1cccc(OC)c1OCc1ccc(F)cc1` (stereo not given) the “activity change, negative = inhibition” value was -0.034% (inactive). In the case of `CCN1CCCC1CNC(=O)C(=O)NC(C)C` (stereo not given), the “activity change, negative = inhibition” value is reported as 14.5% (inactive). For `O=C(O)c1sccc1OCc1ccccc1`, the “activity change, negative = inhibition” value was 9.78% (inactive). In the case of `O=C(CCC1CCCCC1)NCCN1CCOCC1`, the “activity change, negative = inhibition” value is reported as -15% (inactive). In the case of `CCOc1ccc(Br)cc1CNCCN1CCOCC1`, the “activity change, negative = inhibition” value is reported as -3.4% (inactive). For `COc1ccc(N=Cc2nc(-c3ccccc3)oc2OC(=O)c2ccccc2)cc1`, the “activity change, negative = inhibition” value was -13.6% (inactive). In the case of `CCNc1nc(OC)nc(Oc2ccc(=O)n(-c3ccccc3)n2)n1`, the “activity change, negative = inhibition” value is reported as -3.84% (inactive). For `Clc1ccc(-c2csc(-c3cccnc3)n2)s1`, the “activity change, negative = inhibition” value was -5.66% (inactive). For `Nc1nc2ccc([N+](=O)[O-])c(N)c2s1`, the “activity change, negative = inhibition” value was 5.18% (inactive). With `CCSC(=O)NC12CC3CC(CC(C3)C1)C2` the “activity change, negative = inhibition” value was 10.9% (inactive). With `O=C(O)c1ccccc1-c1nc2ccccc2c(=O)n1O` the “activity change, negative = inhibition” value was -15.3% (inactive). For `O=C(CSc1nc2ccccc2c(=O)n1CCCN1CCOCC1)Nc1ccc2c(c1)OCO2`, the “activity change, negative = inhibition” value was -1.96% (inactive). With `CN(C(=O)COC(=O)CNC(=O)C12CC3CC(CC(C3)C1)C2)C1CCS(=O)(=O)C1` (stereo not given) the “activity change, negative = inhibition” value was 14.9% (inactive). In the case of `N#CC1=C2SCC(O)(c3ccccc3)N2C(=O)CC1c1ccccc1F` (stereo not given), the “activity change, negative = inhibition” value is reported as 12.5% (inactive). In the case of `COc1ccc(C2CC(=O)Nc3n[nH]c(-c4ccccc4)c32)cc1OC` (stereo not given), the “activity change, negative = inhibition” value is reported as 2.24% (inactive). In the case of `COc1cc2c(cc1OC)C(c1cccc(F)c1)CC(=O)N2` (stereo not given), the “activity change, negative = inhibition” value is reported as -5.4% (inactive). For `Cc1csc(N2CCCC2c2nc3cc(C(F)(F)F)ccc3n2CCOCCO)n1` (stereo not given), the “activity change, negative = inhibition” value was 4.33% (inactive). With `CN1C2CCC1CC(NS(=O)(=O)c1cc(Cl)c(Cl)cc1Cl)C2` (stereo not given) the “activity change, negative = inhibition” value was 25.6% (inactive). For `CN(C)c1ccc(C(=O)n2nnc3ccccc32)cc1`, the “activity change, negative = inhibition” value was -16.1% (inactive). With `CC(C)(C)c1ccc(C(=O)O)c(C(=O)c2ccc(C(=O)O)cc2)c1` the “activity change, negative = inhibition” value was -10.4% (inactive). For `Nc1nnc(-c2cn(-c3ccccc3)nc2-c2ccc(Cl)cc2)o1`, the “activity change, negative = inhibition” value was 11.4% (inactive). For `COc1ccc(CNC(=O)Cn2nnc(-c3ccc(NC(=O)C4CCCCC4)cc3)n2)cc1`, the “activity change, negative = inhibition” value was -14.9% (inactive). With `Cc1cccc(CNC(=O)C2CCCN(c3nn4c(=O)cc(C)nc4s3)C2)c1` (stereo not given) the “activity change, negative = inhibition” value was 10.7% (inactive). In the case of `CCc1ccc(NS(=O)(=O)c2ccc3[nH]cc(C(=O)N4CCCCC4)c(=O)c3c2)cc1`, the “activity change, negative = inhibition” value is reported as 11.8% (inactive). For `C/C(=N\NC(=O)c1cccc(O)c1)c1cccc(NC(=O)c2ccc(F)cc2)c1`, the “activity change, negative = inhibition” value was -11.8% (inactive). With `CC(=O)NCC(=O)OCC(=O)c1ccc(C)cc1` the “activity change, negative = inhibition” value was -4.08% (inactive). In the case of `CCOC(=O)CNS(=O)(=O)Cc1ccccc1`, the “activity change, negative = inhibition” value is reported as 2.54% (inactive). In the case of `CCCCCn1c(CNC(=O)c2cccs2)nc2ccccc21`, the “activity change, negative = inhibition” value is reported as 0.73% (inactive). For `Cc1cccc(NC(=S)NC(C)CCc2ccccc2)c1` (stereo not given), the “activity change, negative = inhibition” value was 8.6% (inactive). In the case of `CCOC(=O)c1c2c3c(c(Cl)ccc3[nH]c1=O)C(=O)c1ccccc1-2`, the “activity change, negative = inhibition” value is reported as -22.5% (inactive). For `CCc1ccccc1NC(=O)CSc1nnc(-c2ccco2)n1N`, the “activity change, negative = inhibition” value was 13.7% (inactive). With `Cc1ccc(S(=O)(=O)Nc2ccnc(-c3cccnc3)n2)cc1` the “activity change, negative = inhibition” value was -4.2% (inactive). In the case of `Clc1ccccc1-c1ccc2ncnc(NCc3cccnc3)c2c1`, the “activity change, negative = inhibition” value is reported as 11.5% (inactive). For `Cc1ccc(/C=N/NC(=O)c2ccc(Cn3cc([N+](=O)[O-])cn3)o2)cc1`, the “activity change, negative = inhibition” value was 12.9% (inactive). In the case of `CC(C)(C)OC(=O)N[C@@H](Cc1ccccc1)[C@H](O)c1ccco1`, the “activity change, negative = inhibition” value is reported as 11.6% (inactive).
